Assay results reported in PubChem BioAssay (NCATS).
Several values for one entry are separate records, joined by “and”; a condition that tells them apart may be missing. Equal values may be shown once. Results filed as inconclusive are left out. Unmarked numbers belong to inactive results. Calls follow the shape of the dose curve; as a rule, active = well fitted curve in the direction sought with a large enough effect in the signal ratio, with a control signal flat; inconclusive = small, poorly fitted or top-dose-only effect, or effect the other way, or a change in a side signal; inactive = no such curve, though single readings can be large or run the other way; the % refers to the signal ratio.

molecular target: Androgen receptor (Homo sapiens) (UniProt P10275); assay: qHTS assay for small molecule agonists of androgen receptor signaling (AID 588515); conditions: AR-UAS-bla HEK293, beta-lactamase ratio, agonist 16 h; active compounds read high
Source text: NIH Chemical Genomics Center [NCGC] U.S. Environmental Protection Agency [EPA] National Institutes of Environmental Health Sciences [NIEHS] National Toxicology Program [NTP] NCGC Assay Overview Androgen receptor (AR), located at chromosome Xq11-12, is an important member of nuclear hormone receptors. AR signaling plays a critical role in AR-dependent prostate cancer and other androgen related diseases. Considerable attention has been given in the past decades to the possibility of some of environmental chemicals which may contribute the endocrine disruption. Therefore, it is important to understand the effect of environmental chemicals in AR signaling pathway.
NCGC Assay Protocol Summary Using a beta-lactamase reporter-gene under control of the AR response element, a cell-based assay [GeneBLAzer AR-UAS-bla-GripTite assay developed by Invitrogen] was used to measure AR ligands signaling. AR-UAS-bla-GripTite HEK 293 cells were used with assay medium containing 10% dialyzed FBS, 0.1 mM NEAA and 1 mM sodium pyruvate. The assay was performed in clear bottom black Greiner 1536-well plates. R1881, a synthetic androgen agonist, was used as a positive control in the screen. Library compounds were measured for their ability to stimulate the reporter gene activity. Compounds were screened in a titration series in 1536-well format. The fluorescence intensity (405 nm excitation, 460/530 nm emission) was measured using an EnVision plate reader. Data was normalized relative to R1881 control (30 nM, 100%), and DMSO only wells (basal, 0%). Concentration-response titration points for each compound were fitted to the Hill equation yielding concentrations of half-maximal stimulation (EC50) and maximal response (efficacy) values. qHTS protocol for AR beta-lactamase assay in agonist mode [Step] [Parameter] [Value] [Description] 1. Reagent; 6 uL; 2000 cells/well 2. Incubation; 37 C for 5 hrs 3. Compounds; 23 nL; 0.59 nM to 92 uM 4. Controls (R1881); 23 nL, - Dose response, start 3.83uM, 1:3 dilutions with duplicates in one column - Final concentrations of 30 and 20nM in two columns 5. Incubation; 37 C for 16 hrs 6. Detection reagent; 1 uL of CCF4-dye 7. Incubation; RT for 2 hrs 8. Detection; Fluorescence; Envision plate reader
% is scaled to controls: 0 for no effect and ±100 for the full control effect.

Androgen receptor (Homo sapiens), sequence (P10275 whole entry, looked up): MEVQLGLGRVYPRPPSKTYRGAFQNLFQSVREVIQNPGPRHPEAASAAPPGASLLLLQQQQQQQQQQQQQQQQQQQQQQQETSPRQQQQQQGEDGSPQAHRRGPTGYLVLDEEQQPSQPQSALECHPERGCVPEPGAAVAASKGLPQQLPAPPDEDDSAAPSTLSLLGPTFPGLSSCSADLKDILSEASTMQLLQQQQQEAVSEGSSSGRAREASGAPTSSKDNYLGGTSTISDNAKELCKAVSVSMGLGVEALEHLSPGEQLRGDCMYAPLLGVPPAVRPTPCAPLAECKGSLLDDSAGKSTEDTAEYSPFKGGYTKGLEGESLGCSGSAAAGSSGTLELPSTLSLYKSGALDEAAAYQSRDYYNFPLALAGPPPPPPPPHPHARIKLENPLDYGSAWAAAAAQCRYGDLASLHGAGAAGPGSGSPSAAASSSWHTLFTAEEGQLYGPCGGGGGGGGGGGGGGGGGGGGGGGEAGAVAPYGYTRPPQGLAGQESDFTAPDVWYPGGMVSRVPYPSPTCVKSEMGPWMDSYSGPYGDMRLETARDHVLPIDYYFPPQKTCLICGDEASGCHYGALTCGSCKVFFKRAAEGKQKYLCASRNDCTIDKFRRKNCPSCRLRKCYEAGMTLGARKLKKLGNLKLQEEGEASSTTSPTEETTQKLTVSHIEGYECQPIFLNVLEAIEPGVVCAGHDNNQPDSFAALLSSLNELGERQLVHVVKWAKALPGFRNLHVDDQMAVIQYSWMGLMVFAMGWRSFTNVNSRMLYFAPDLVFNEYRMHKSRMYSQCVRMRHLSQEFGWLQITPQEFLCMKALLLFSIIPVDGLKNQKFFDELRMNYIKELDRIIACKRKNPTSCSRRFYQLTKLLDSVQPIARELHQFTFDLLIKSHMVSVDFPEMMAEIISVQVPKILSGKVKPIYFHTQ

Row | Structure (SMILES) | activation
1 | O=[N+]([O-])/N=C1\NCCN1Cc1ccc(Cl)nc1 | 8.09%
2 | CC(C)(c1ccc(O)cc1)c1ccc(O)cc1 | -6.96%
3 | C=CC(=O)NCNC(=O)C=C | 20.4% and 9.02%
4 | Nc1ccc(Cl)cc1N | -2.06%
5 | O=[N+]([O-])c1cc([N+](=O)[O-])c2ccccc2c1 | -1.64%
6 | Nc1ccc([N+](=O)[O-])cc1 | 7.63%
7 | Nc1c(Cl)c(Cl)c(Cl)c(Cl)c1Cl | 1.01%
8 | CCCCCCCCc1ccc(O)cc1 | -7.85% and -15.7%
9 | c1cc2ccc3cccc4ccc(c1)c2c34 | 11.6% and 8.44%
10 | COC(C)(C)CCCC(C)C/C=C/C(C)=C/C(=O)OC(C)C (stereo not drawn) | -13.7% and -1.74%
11 | CCOP(=O)(NC(C)C)Oc1ccc(SC)c(C)c1 (stereo not drawn) | 2.45% and -12.7%
12 | CCO/N=C(\CC)C1=C(O)CC(c2c(C)cc(C)cc2C)CC1=O (stereo not drawn) | -1.77%
13 | O=C(O)CCCOc1ccc(Cl)cc1Cl | -19.7%
